Survival data for 88 compounds are collected here from PubChem BioAssay AID463173 (ICCB-Longwood Screening Facility, Harvard Medical School, 2010).

Among all 52,000 compounds or so, about 4,300 (8.3%) were called active. The sample holds actives, similar compounds and a random draw of the others, so the mix is not that of the screen. Cut-off read from the data, not from the text of the source: active = survival mostly below about 52% (no sharp cut-off); inactive = mostly above about 56%.

For the assay, the system named is DeltatarO mutant. Kind of assay: growth inhibition of S. aureus wild type versus tarO mutant, primary screen, teichoic acid synthesis inhibitors, RN4220, OD600 (AID 463173). As to conditions: OD600, 18 h, hits give low values, screened at 18.75 µg/mL (by protocol).
Turning to `CCCCN(C)S(=O)(=O)c1cc(-c2cc(C)no2)ccc1C`, the survival is 84% (inactive).

For `Cc1c(Cl)cccc1-n1c(CCC(=O)O)ccc1-c1cccs1`, the survival is 35% (active).

As for `COc1ccc(O)c(C2Nc3ccccc3-n3c(-c4ccccc4)c4c(=O)n(C)c(=O)n(C)c4c32)c1` (stereo not drawn), the survival was 3% (active).

Take `Cc1ccc(NC(=O)CN2C(=O)COc3ccc(S(=O)(=O)Nc4ccccc4)cc32)c(C)c1`: the survival is 54% (inactive).

Turning to `Nc1ccc(CN2C(=O)c3ccccc3C2=O)cc1`, the survival is 91% (inactive).

Regarding `Cc1ccc(S(=O)(=O)C(CNC(=O)C(=O)NCCc2ccccc2)c2cccs2)cc1` (stereo not drawn), the survival was 107% (inactive).

As for `Cc1ccc(Nc2sc(C(=O)c3ccc(F)cc3)c(N)c2S(=O)(=O)c2ccc(C)cc2)cc1`, the survival was 116% (inactive).

On to `Cc1ccc(N(CC(=O)NC2CCCC2)C(=O)c2ccc(N3CCCC3)nc2)cc1`, for which the survival is 89% (inactive).

For the compound `O=C(Cc1ccccc1)Nc1sc2c(c1C(=O)Nc1ccc(Cl)cc1)CCCC2`, the survival was 47% (inactive).

`Cc1ccc2nc(CSc3nnc(NC(=O)CC(C)C)s3)cc(=O)n2c1`: the survival is 76% (inactive).

Take `Cc1ccc(C)c(CNC(=O)CN2C(=O)CSc3ccc(S(=O)(=O)N(C)C)cc32)c1`: the survival was 87% (inactive).

As for `CCOc1ccc2oc(=O)cc(CN3CCN(Cc4ccc(F)cc4)CC3)c2c1`, the survival was 83% (inactive).

Regarding `CCOc1ccc(NC(=O)CSc2nc3c(oc4ccccc43)c(=O)n2CCOC)cc1`, the survival was 74% (inactive).

Regarding `COc1cc(OC)c(NC(=O)CCNS(=O)(=O)c2ccc3c(c2)oc(=O)n3C)cc1Cl`, the survival is 83% (inactive).

`CCCc1ccc(S(=O)(=O)N2CCC(c3nnc(-c4cccc(C)c4)o3)CC2)cc1`: the survival was 75% (inactive).

Consider `CCC(C)OC(=O)/C(C#N)=C/c1ccc(-c2ccc(Br)cc2)o1` (stereo not drawn), for which the survival was 43% (active).

On to `Cc1ccc(Sc2c(C(=O)NCc3cccc(F)c3)[nH]c3ccccc23)cc1`, for which the survival is 72% (inactive).

Consider `CCOc1ccc(CCNC(=O)c2cn(C)c3ccc(S(=O)(=O)N4CCCCCC4)cc3c2=O)cc1OCC`, for which the survival is 61% (inactive).

Regarding `Fc1ccc(Cn2c(-c3cccc(Br)c3)nc3ccccc32)cc1`, the survival is 109% (inactive).

On to `CCOc1ccc(Nc2nc(C)c(NC(=O)c3ccc(C)cc3)c(Nc3ccc(OCC)cc3)n2)cc1`, for which the survival was 123% (inactive).

As for `CCOc1ccc(NC(=O)C2CCCN(c3cnccn3)C2)cc1` (stereo not drawn), the survival was 86% (inactive).

For the compound `Cc1cccc(C)c1OCC(=O)N1CCC(c2nc3ccccc3o2)CC1`, the survival was 86% (inactive).

For the compound `COc1ccc(-c2noc(-c3ccc(NCc4ccco4)c([N+](=O)[O-])c3)n2)cc1`, the survival was 43% (inactive).

`O=C(CSc1nc2c(oc3ccccc32)c(=O)n1-c1ccccc1)Nc1ccccc1F`: the survival is 66% (inactive).

With `COc1ccccc1C(=O)Nc1c(C(=O)c2ccccc2)oc2ccccc12`, the survival is -1% (active).

In the case of `CCOc1ccccc1NC(=O)C1CCN(S(=O)(=O)c2c(C)noc2/C=C/c2ccco2)CC1`, the survival was 72% (inactive).

With `Cc1cc(F)ccc1NC(=O)c1csc2c1CCC(C)C2` (stereo not drawn), the survival is 89% (inactive).

As for `COc1ccc(C(C)=O)cc1CSc1nc(NCc2ccc(Cl)cc2)c2ccccc2n1`, the survival is 8% (active).

`CCOc1cccc2cc(-c3nc(-c4ccc(Cl)cc4)c(C)s3)c(=O)oc12`: the survival was 105% (inactive).

In the case of `CC(C)(C)OC(=O)N1CC2C(C1)C2NC(=O)c1nsc(Cl)c1Cl` (stereo not drawn), the survival is 82% (inactive).

`Cc1cccc(-c2cc3nc(-c4ccccc4)cc(=O)n3[nH]2)c1`: the survival was 97% (inactive).

As to `CCOC(=O)c1sc(N2C(=O)c3oc4cc(C)c(C)cc4c(=O)c3C2c2cccc(O)c2)nc1C` (stereo not drawn), the survival is 78% (inactive).

Consider `Cc1ccc2oc(-c3cccc(NC(=O)c4cccc5c(Cl)cccc45)c3)nc2c1`, for which the survival is 51% (active).

For `N#Cc1ccccc1NC(=O)CSc1nnc(N)s1`, the survival was 76% (inactive).

As for `COc1ccc(/C=C/C(=O)Nc2cc(-c3nc4ccccc4o3)ccc2OC)cc1`, the survival is 50% (inactive).

As for `COc1cc(C(=O)N2CCc3ccccc32)cc(OC)c1OC`, the survival was 104% (inactive).

With `CCOC(=O)c1cc(NC(=O)c2ccc(C)cc2)c(=O)n2c1oc1ccc(Cl)cc12`, the survival is 55% (inactive).

With `Cn1cc(-c2cc3n(n2)CCC(=O)N3CCCC(=O)NCc2ccc(Cl)cc2)c2ccccc21`, the survival was 122% (inactive).

Consider `COc1ccc(N2CCN(c3ncnc4c3cnn4-c3ccc(C)c(Cl)c3)CC2)cc1`, for which the survival is 96% (inactive).

As to `O=C(NCCc1ccccc1)c1ccc(CSc2nc3ccncc3n2Cc2ccccc2)cc1`, the survival was 73% (inactive).

With `COc1ccc(C2C=C(c3ccc(F)cc3)Nc3nc(-c4ccc(Cl)cc4)nn32)cc1` (stereo not drawn), the survival was 104% (inactive).

For the compound `COc1ccc(CCNC(=O)CCCn2c(=O)c3cccn3c3ccccc32)cc1OC`, the survival was 61% (inactive).

In the case of `CCSC1=C(C#N)C2(CCCCC2)C(C#N)=C(N)N1`, the survival is 68% (inactive).

As to `Cc1cccc(NC(=O)c2oc3ccccc3c2NC(=O)c2cc(=O)c3cc(Cl)ccc3o2)c1`, the survival was 43% (active).

In the case of `CCCC(=O)Oc1ccc2ccc(=O)oc2c1`, the survival is 89% (inactive).

With `CCOC(=O)c1cc2c(=O)n3ccccc3nc2n(Cc2ccco2)c1=NC(=O)c1ccc(C)c(C)c1`, the survival is 34% (active).

For the compound `CCOc1ccccc1N(CC)C(=O)c1cc2c(=O)n(CC)c3ccccc3c2s1`, the survival was 121% (inactive).

In the case of `COc1ccc(OCc2ccc(-c3nc(C#N)c(N4CCCCC4)o3)o2)cc1`, the survival is 42% (active).

Take `O=C(Cc1ccc(Cl)cc1)Nc1nnc2n1CCS2`: the survival is 77% (inactive).

On to `O=C(Cn1cc(SCc2ccccc2F)c2ccccc21)N1CCCCCC1`, for which the survival is 73% (inactive).

As for `NC(CSC1CCCCO1)C(=O)O` (stereo not drawn), the survival was 73% (inactive).

For `Cc1cccc(N2CCN(C(=O)c3ccc4c(c3)N(Cc3ccccc3)C(=O)c3ccccc3S4(=O)=O)CC2C)c1` (stereo not drawn), the survival was 63% (inactive).

In the case of `CCOc1ccc(NC(=O)CC2C(=O)N(c3cccc(C)c3)C(=O)N2Cc2cccnc2)cc1` (stereo not drawn), the survival is 55% (inactive).

With `CC(=O)Nc1ccc(S(=O)(=O)N2CCC(c3ccncc3)CC2)cc1`, the survival was -5% (active).

For `Cn1cnc(S(=O)(=O)N2CCC(C(=O)Nc3ccc(OC(F)(F)F)cc3)CC2)c1`, the survival was 92% (inactive).

In the case of `O=C(NCc1ccccc1Cl)c1cnc2sc(N3CCCCC3)nn2c1=O`, the survival was 76% (inactive).

For the compound `COc1ccc(CCNC(=O)NCc2noc3ccccc23)c(OC)c1`, the survival is 62% (inactive).

On to `CC1CCCCN1CC(=O)N1CCCc2c1c(=O)oc1ccc(OCc3ccccc3)cc21` (stereo not drawn), for which the survival is 77% (inactive).

As to `CC1=C(C(=O)OC2CCCC2)C(c2c(Cl)cccc2Cl)CC(=O)N1` (stereo not drawn), the survival is 71% (inactive).

On to `Cc1cc(NC(=O)c2cccn2-c2nnc(N3CCCCC3)s2)ccc1Br`, for which the survival is 117% (inactive).

As to `Cc1cc(C)c(S(=O)(=O)Nc2ccc3oc4c(c3c2)CCCC4)cc1C`, the survival was 55% (inactive).

For `O=C(NCc1ccc2c(c1)CCN2C(=O)c1ccc(F)cc1)c1c(F)cccc1F`, the survival is 85% (inactive).

Turning to `CCNc1ccc(-c2nc(-c3ccco3)no2)cc1[N+](=O)[O-]`, the survival is 51% (inactive).

As for `O=c1ccc2cc(S(=O)(=O)Nc3ccc(OC(F)(F)F)cc3)ccc2[nH]1`, the survival was 91% (inactive).

With `COc1ccc(NC(=O)Cn2c(=O)oc3cc(S(=O)(=O)N4CCCCC4C)ccc32)cc1` (stereo not drawn), the survival is 47% (active).

For the compound `COc1ccc(-c2nn(-c3ccc(F)cc3F)c3c2cnc2ccc(F)cc23)cc1`, the survival is 79% (inactive).

Turning to `Cc1ccc(N2CC(NC(=O)Cc3cccs3)CC2=O)cc1` (stereo not drawn), the survival is 8% (active).

For `Cc1ccc(NC(=O)CSc2nc3ccccc3nc2Cc2ccccc2F)cc1F`, the survival was 107% (inactive).

`Cc1ccc(NC(=O)c2nc(S(C)(=O)=O)ncc2N(Cc2ccc(C(C)(C)C)cc2)Cc2ccco2)cc1C`: the survival is 52% (inactive).

Take `Cc1ccc(Cl)cc1-n1c(=O)c2sc3ccccc3c2n(CC(=O)NC2CCCCC2)c1=O`: the survival is 77% (inactive).

Regarding `CCOC(=O)c1ccc(NC(=O)Cc2noc3ccc(C)cc23)cc1`, the survival is 45% (active).

`CC(C)CCn1c(=O)c2sccc2n2c(CCCC(=O)NCc3ccc(F)cc3)nnc12`: the survival is 88% (inactive).

`CCSc1ncc(Cl)c(C(=O)Nc2c(C(=O)c3ccccc3)oc3ccccc23)n1`: the survival was 79% (inactive).

Turning to `Cc1cc(C)c(NC(=O)CN2c3ccccc3S(=O)(=O)c3ccccc32)c(C)c1`, the survival is 106% (inactive).

For `O=C(NCCCN1CCN(c2ccccc2)CC1)c1nnc(Cc2c(F)cccc2Cl)o1`, the survival was 71% (inactive).

On to `CCCc1cc(N2CCN(c3ccccc3F)CC2)n2cnnc2n1`, for which the survival was 75% (inactive).

With `Cc1cc(C)cc(Oc2nc3ccccn3c(=O)c2/C=C(\C#N)c2nc3ccccc3s2)c1`, the survival is 60% (inactive).

With `CCS(=O)(=O)c1nnnn1-c1ccccc1`, the survival is 9% (active).

With `Cc1ccc(C(=O)Nc2ccc(F)cc2)cc1S(=O)(=O)N1CCCCCC1`, the survival was 69% (inactive).

In the case of `Cc1ccc(-n2nc(C(=O)NC(C)C)c(=O)n(C)c2=O)cc1`, the survival was 78% (inactive).

On to `Cc1oc(-c2ccc(C(=O)N(C)Cc3ccccc3)cc2)nc1CN1CCc2ccccc21`, for which the survival was 119% (inactive).

Regarding `CCOC(=O)CSc1nnc2n(-c3ccccc3)c(=O)c3c4c(sc3n12)CC(C(C)(C)C)CC4` (stereo not drawn), the survival was 46% (active).

As for `Cc1ccc(OCC(=O)Nc2ccc(S(=O)(=O)Nc3cc(C)on3)cc2)c(Br)c1`, the survival is 56% (inactive).

Regarding `CC1CCCN(S(=O)(=O)c2ccc(NC(=O)c3nc(SC(C)C)ncc3Cl)cc2)C1` (stereo not drawn), the survival was 44% (active).

`O=C(O)C1CC(=O)N(CCCN2CCOCC2)C1` (stereo not drawn): the survival is 96% (inactive).

Take `Cc1ccccc1N(C)S(=O)(=O)c1nnc(NC(=O)c2ccco2)s1`: the survival is 94% (inactive).

On to `CCc1ccc(CNC(=O)c2cc3ccccn3n2)cc1`, for which the survival was 97% (inactive).

In the case of `Cc1ccc(-n2nc(C)c3c(C)cc(=O)n(CC(=O)NC(C)C)c32)cc1`, the survival is 105% (inactive).
